# Assay results published in PubChem BioAssay AID1159580 (chemical genetic matrix, 2015).
# Among all 5,500 compounds or so, about 2,000 (36%) were called active. Another 18% or so got no clear call; they are omitted. Some of the results follow. A number with no mark means an inactive call. No stated cut-off is given here; in the data, active means normalized growth mostly below about 0.91 (no sharp cut-off); inconclusive means no clear call, values can overlap the other calls; inactive means mostly above about 0.92.
# Assay: chemical genetic growth profiling, strain panel (AID 1159580);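 further: tested at 20 µM; growth read once vehicle control cultures reached saturation at 30 °C; 1 = growth at the plate median or of vehicle wells; lower values mean less growth of the strain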
# Conditions: S. cerevisiae deletion strains, growth OD
# [1] = locus YAL013W, strain DEP1, active compounds read low
# [2] = locus YGR078C, strain PAC10, active compounds read low
# [3] = locus YMR263W, strain SAP30, active compounds read low
# [4] = locus YMR307W, strain GAS1, active compounds read low
# [5] = locus YNL322C, strain KRE1, active compounds read low
# [6] = locus YPL241C, strain CIN2, active compounds read low
structure (smiles),measurement,setting,value
COC(OC)c1ccc(C#N)c(=S)[nH]1,normalized growth,[1],1.01
same,normalized growth,"locus YBR229C, strain ROT2, active compounds read low",1.02
same,normalized growth,"locus YCL061C, strain MRC1, active compounds read low",1.01
same,normalized growth,"locus YDL101C, strain DUN1, active compounds read low",1
same,normalized growth,"locus YDL134C, strain PPH21, active compounds read low",1.01
same,normalized growth,"locus YDR150W, strain NUM1, active compounds read low",0.996
same,normalized growth,"locus YEL061C, strain CIN8, active compounds read low",1.01
same,normalized growth,[2],0.989
same,normalized growth,"locus YHR030C, strain SLT2, active compounds read low",1.08
same,normalized growth,"locus YHR087W, strain rtc3, active compounds read low",1.03
same,normalized growth,"locus YJL187C, strain SWE1, active compounds read low",0.994
same,normalized growth,"locus YJR043C, strain POL32, active compounds read low",1.01
same,normalized growth,"locus YJR075W, strain HOC1, active compounds read low",1
same,normalized growth,"locus YLR039C, strain RIC1, active compounds read low",1.05
same,normalized growth,"locus YLR058C, strain SHM2 (second series), active compounds read low",1.01
same,normalized growth,"locus YLR085C, strain ARP6, active compounds read low",1.16
same,normalized growth,"locus YLR262C, strain YPT6, active compounds read low",1
same,normalized growth,"locus YML094W, strain GIM5, active compounds read low",1.04
same,normalized growth,"locus YMR219W, strain ESC1, active compounds read low",1.01
same,normalized growth,[3],1.02
same,normalized growth,[4],1.06
same,normalized growth,"locus YNL153C, strain GIM3, active compounds read low",1
same,normalized growth,"locus YNL298W, strain CLA4 (second series), active compounds read low",1.02
same,normalized growth,[5],1.01
same,normalized growth,"locus YNR030W, strain Alg12, active compounds read low",0.992
same,normalized growth,"locus YPL055C, strain LGE1, active compounds read low",1.04
same,normalized growth,[6],1.11
same,normalized growth,"locus YPR135W, strain CTF4, active compounds read low",1.1
CCC1(O)C(=O)OCc2c1cc1n(c2=O)Cc2cc3ccccc3nc2-1 (centres undefined),normalized growth,[1],0.872 (active)
same,normalized growth,"locus YAL040C, strain CLN3, active compounds read low",0.953
same,normalized growth,"locus YCL061C, strain MRC1 (second series), active compounds read low",0.977
same,normalized growth,"locus YDR363W, strain ESC2, active compounds read low",0.724 (active)
same,normalized growth,"locus YER002W, strain NOP16, active compounds read low",0.971
same,normalized growth,[2],1.01
same,normalized growth,"locus YGR229C, strain SMI1, active compounds read low",0.672 (active)
same,normalized growth,[3],0.98
same,normalized growth,[4],0.904 (active)
same,normalized growth,"locus YNL128W, strain TEP1, active compounds read low",0.906
same,normalized growth,"locus YNL175C, strain NOP13, active compounds read low",0.998
same,normalized growth,"locus YNL197C, strain WHI3, active compounds read low",0.976
same,normalized growth,"locus YNL224C, strain SQS1, active compounds read low",0.897 (active)
same,normalized growth,[5],0.971
same,normalized growth,"locus YOR083W, strain WHI5 (second series), active compounds read low",0.867 (active)
same,normalized growth,[6],0.984
